Results on 59 compounds are retold here after PubChem BioAssay AID602449 (Sanford-Burnham Center for Chemical Genomics, 2012).

Among all 360,000 compounds or so, about 5,000 (1.4%) were called active. This excerpt belongs to a sample that is enriched for actives. Unmarked numbers belong to inactive results.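 How the source made its calls: active means inhibition of 50% or more, scaled per plate between neutral and stimulator controls; inactive means the rest.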

This assay can be described thus: blockers of Ca2+-induced mitochondrial swelling – biochemical, isolated mouse mitochondria, absorbance, primary screen (AID 602449).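 Further: 0% = DMSO wells given calcium and 100% = 1 mM EGTA wells.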 Conditions: 30 min, at 10 µM, hits give high values.
For `CS(=O)(=O)N(CC(=O)N1CCOCC1)c1cccc(Cl)c1Cl`, the inhibition was -0.3%.
The same measure for `COc1ccc(NS(=O)(=O)c2ccc(NC(=O)c3ccc(N(C)S(C)(=O)=O)cc3)cc2)cc1`: 21.3%; for `CS(=O)(=O)N(Cc1ccccc1)c1ccc(C(=O)NN=C2CCCCCC2)cc1`: 0.9%.
Turning to `Cc1nc(Nc2ccccc2C)c2cnn(C)c2n1`, the inhibition was -0.2%.
In the case of `O=[N+]([O-])c1cccc(S(=O)(=O)N2CCCCCC2)c1` it was -1%.
Regarding `Oc1c(Br)cccc1/C=N/Nc1c(F)c(F)c(F)c(F)c1F`, the inhibition was 102% (active).
The same measure for `Cc1nc(SCC(=O)NC2CCCCC2C)c(C#N)c(C)c1C` (centres undefined): 0.8%; for `CCC1CCCCN1C(=S)Nc1ccc(SC(F)F)cc1` (centres undefined): 34%.
`Cc1ccc(S(=O)(=O)N(C)C)cc1NC(=O)COC(=O)/C=C/c1cccs1`: the inhibition was -1.3%.
Turning to `COc1cc(OC)cc(C(=O)Nc2nnc(SCC(=O)NCC3CCCO3)s2)c1` (centres undefined), the inhibition is -0.7%.
Take `O=S(=O)(Nc1ccc(Cl)cn1)c1cnc(Cl)c(Br)c1`: the inhibition was 12.7%.
In the case of `N#Cc1c(NC(=O)CCCl)sc2c1CCCCC2` it was 0.2%; in that of `O=C(O)c1cc(S(=O)(=O)N(Cc2ccccc2)c2cccc(C(F)(F)F)c2)ccc1Cl`, 0.9%; in that of `O=C1NC(=O)C2C1C(c1ccc([N+](=O)[O-])cc1)=NN2Cc1ccccc1` (centres undefined), 0.1%.
The same measure for `CC(C)(CNC(=O)Cc1ccc(Cl)cc1Cl)N1CCOCC1`: 1.9%.
Regarding `COc1ccc(/C=C(/CC(=O)Nc2ccc(C)cc2)c2nc3ccccc3s2)cc1`, the inhibition is 52.2% (active).
The same measure for `CCCCc1nc(NCc2ccccc2)c(C#N)c2c1CCCC2`: 5.4%; for `COc1cc(OC)cc(C(=O)NCC(=O)OCc2csc(-c3ccccc3)n2)c1`: -4.3%; for `COc1ccc(NC(=O)CCCN2C(=O)C(c3ccccc3)Oc3cccnc32)cc1` (centres undefined): 1.6%.
The same measure for `Cc1cccc(OCCNC(=O)CSc2ccc(C(F)(F)F)cc2[N+](=O)[O-])c1`: 80.1% (active); for `CCNS(=O)(=O)c1ccc(NC(=O)c2cncc(Br)c2)cc1`: -1.5%; for `O=C(NC1CCN(Cc2ccccc2)CC1)c1cc(Br)c(Br)[nH]1`: 66.2% (active).
The same measure for `CN/C(=C\[N+](=O)[O-])NCCSCc1csc(CN(C)C)n1`: -1.8%.
Regarding `O=C(NNC(=S)NCc1ccccc1)c1ccc(OC(F)F)cc1`, the inhibition is -1.2%.
In the case of `CCc1nc2c(OCc3ccccc3)cccn2c1N(C)C(=O)c1ccco1` it was 0%; in that of `O=C(CCN1C(=O)C2CCCCC2C1=O)Nc1ccc(OC(F)F)cc1` (centres undefined), -2%.
In the case of `CCCC(C)C(=O)OCC(=O)Nc1c(Br)cc(C)cc1Br` (centres undefined) it was -0.2%; in that of `CC(C)c1ccc(C=NNc2ccc([N+](=O)[O-])cn2)cc1`, 7%.
In the case of `COc1ccc(OCCCC(=O)Nc2nnc(C3CCCO3)s2)cc1` (centres undefined) it was 1.4%; in that of `Cc1ccc(S(=O)(=O)NCc2nc3ccccc3c(=O)n2N)cc1`, 1.2%; in that of `C/C(=N\Nc1ccc([N+](=O)[O-])cc1)c1ccc(-n2nncc2C(C)(C)C)cc1`, 20.4%.
For `Cc1cc(C(=O)NC2CCN(Cc3ccccc3)CC2)n[nH]1`, the inhibition is -1.6%.
In the case of `CCOc1ccc(S(=O)(=O)Nc2nccs2)cc1` it was 0.5%; in that of `CCN1C[C@@H]2[C@@H]3C(=O)N(C)C(=O)[C@@H]3[C@](C)(C1=O)N2C(=O)c1ccccc1`, -0.4%; in that of `O=C(CN(c1cccc(Cl)c1)S(=O)(=O)c1ccccc1)NN=C1CCCC1`, 0.3%.
In the case of `Cc1noc(C)c1S(=O)(=O)Nc1ccc(C(=O)N2CCN(c3ccc(F)cc3)CC2)cc1` it was -2%.
In the case of `O=C(Nc1nnc(COc2ccccc2)s1)Nc1ccccc1F` it was 6.4%; in that of `CCOC(=O)c1c(NC(=O)C(C)Sc2c[nH]c3ccccc23)sc2c1CCC2` (centres undefined), 3.9%.
As for `Clc1ccccc1Nc1nc(NCc2cccs2)nc2ccsc12`, the inhibition was 3%.
The same measure for `COc1ccc(-n2c(C)cc(C(=O)CSc3nnc(-c4cccs4)o3)c2C)cc1`: 91% (active).
In the case of `Cn1cnc(S(=O)(=O)N2C[C@@H](O)COC[C@@H]3O[C@H](CC(=O)NC4CCC4)CC[C@H]32)c1` it was -0.5%; in that of `Cc1ccc2c(c1)C1CN(C)CCC1N2S(=O)(=O)c1cccc(F)c1` (centres undefined), 0.2%; in that of `CN(C)CCNC(=O)c1cccc(-c2cnc3c(NC=O)cc(-c4cccc(C(F)(F)F)c4)cn23)c1`, -2.1%.
In the case of `Cc1ccc2c(c1)C1CN(C)CCC1N2S(=O)(=O)c1ccc(Oc2ccc([N+](=O)[O-])cc2)cc1` (centres undefined) it was 83.1% (active); in that of `CCOC(=O)Cn1c2c(c(-c3ccccc3OC)cc1=O)CCCC2`, -1.1%; in that of `Cc1ccc(NC(=S)NC(NC(=O)Cc2cccc3ccccc23)C(Cl)(Cl)Cl)cc1` (centres undefined), 55.5% (active).
On to `O=C(NCc1ccc2c(c1)OCO2)C12CC3CC(CC(C3)C1)C2`, for which the inhibition was 3.7%.
In the case of `Cc1ccccc1C(=O)NC(=S)Nc1ccc(N2CCN(C(=O)c3ccccc3)CC2)cc1` it was 57.1% (active).
In the case of `CC(C)C(=O)N1c2ccccc2NC2=C(C(=O)CCC2)C1c1ccc(N(C)C)cc1` (centres undefined) it was 0.8%; in that of `C/C(=N/NC(=O)C1COc2ccccc2O1)c1ccco1` (centres undefined), 0.4%; in that of `COc1ccccc1N(C(=O)Cn1nnc2ccccc21)C(C(=O)NCc1ccco1)c1ccc(C)o1` (centres undefined), 4%.
In the case of `CCN(Cc1ccncc1)C(=O)CCc1ccccc1` it was 4%; in that of `O=C(Nc1nnc(SCc2ccccc2Cl)s1)c1cccc([N+](=O)[O-])c1`, 96.3% (active); in that of `COC(=O)c1ccc(CNC(=O)C2CCC(=O)N(Cc3cccc(F)c3)C2)cc1` (centres undefined), -0.2%.
Take `COc1ccc(Sc2ccc(NC(=O)c3cccc(Cl)c3)cc2C#N)cc1`: the inhibition was 80.5% (active).
As for `Cc1nn(-c2ccccc2)c2c1c(C)c(CCC(=O)NCC1CCCO1)c(=O)n2C` (centres undefined), the inhibition is 1.8%.
In the case of `CC1CCCC(NC(=O)c2cccc(N3CCCC3=O)c2)C1C` (centres undefined) it was -0.6%.
As for `CSCCC(NC(=O)COc1ccccc1)C(=O)OCC(=O)c1cc2ccccc2o1` (centres undefined), the inhibition was 0%.
In the case of `COc1cc(C(=O)Nc2oc(-c3ccccc3)c(-c3ccccc3)c2C#N)cc(OC)c1OC` it was 61.1% (active).
